Measured values: PubChem BioAssay (NCATS)
A number with no mark means an inactive call. Inconclusive results are not listed. Where a call stands in place of a potency, no number is given. The source made the active and inactive calls. Unless noted, the call rests on the fitted dose curve; in most records, active means well fitted curve in the direction sought with a large enough effect; inconclusive means small, poorly fitted or top-dose-only effect, or another doubt; inactive means no such curve, though single readings can be large; an effect the other way counts as inactive or inconclusive.

Tests used:
[1] = Viability counterscreen for antagonist of constitutive androstane receptor (CAR) against the NCATS DSHEA and TCM libraries (AID 1794837);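 further: compound exposure lasted 24 h before viability reading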
Outline: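 Fluorescence from CellTiter-Fluor reports live-cell protease activity in HepG2-CYP2B6-hCAR cells treated for 24 h with substances alongside 48 uM CITCO.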

[2] = Viability counterscreen for agonist of constitutive androstane receptor (CAR) against the NCATS DSHEA and TCM libraries (AID 1794838);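 further: cells exposed to compound for 24 h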
Outline: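 In agonist mode, PK11195 is added at 0.75 uM final to HepG2-CYP2B6-hCAR cells dosed with test substances. Cultures incubate 24 h at 37C before a protease-based fluorogenic viability readout.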

[3] = molecular target: Nuclear receptor subfamily 1 group I member 3 (Homo sapiens) (UniProt Q14994); assay: Primary qHTS for agonist of constitutive androstane receptor (CAR) against the NCATS DSHEA and TCM libraries (AID 1794839); further: potency means the concentration at half of the fitted maximal effect;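 on activation: HepG2 cells expressing human CAR with a CYP2B6 reporter plus PK11195 antagonist; luciferase reporter luminescence read with ONE-Glo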
Sequence of Nuclear receptor subfamily 1 group I member 3 (Homo sapiens) (Q14994 whole entry, looked up): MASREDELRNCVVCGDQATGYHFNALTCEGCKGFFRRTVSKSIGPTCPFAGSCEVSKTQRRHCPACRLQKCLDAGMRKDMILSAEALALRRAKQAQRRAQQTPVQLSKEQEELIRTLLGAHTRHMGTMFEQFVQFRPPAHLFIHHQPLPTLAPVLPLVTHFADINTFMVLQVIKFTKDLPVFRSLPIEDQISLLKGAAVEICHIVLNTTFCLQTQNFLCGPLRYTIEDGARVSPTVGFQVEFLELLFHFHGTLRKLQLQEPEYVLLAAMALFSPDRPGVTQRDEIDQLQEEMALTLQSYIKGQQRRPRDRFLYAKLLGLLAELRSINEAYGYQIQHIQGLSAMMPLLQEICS
Outline: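 Cells stably carrying hCAR and a CYP2B6 reporter (HepG2 background) are seeded and allowed 5 h to adhere. Substances at multiple concentrations are added alongside 0.75 µM PK11195, and luciferase signal is measured after 24 h.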

[4] = HepG2 viability counterscreen (readout 2: ATP content) against the NCATS DSHEA and TCM libraries (AID 1794840);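 further: HepG2 cells exposed to substances for about 24 h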
Outline: (§1)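 Cytotoxicity was assessed in HepG2 cells plated at 1,000 cells/well and exposed for about 24 hours to a concentration series. Protease activity and ATP content were measured sequentially in each well.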

[5] = HepG2 viability counterscreen (readout 1: protease activity) against the NCATS DSHEA and TCM libraries (AID 1794841);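 further: cells exposed to compounds for about 24 h before the protease read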
Outline: as §1

[6] = NCATS anti-infectives library activity on HEK293 viability as a counter-qHTS vs the C. elegans viability qHTS (AID 1745854);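 further: HEK293 cells exposed to compounds for 24 hr before the viability read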
Outline: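 HEK293 cells (1,500/well) exposed 24 hr at 37C to 1:5 titrations, up to 41.7 uM final; counter-screen to a C. elegans viability qHTS. Viability by CellTiter-Glo luminescence after 10 min at room temperature; digitonin as control.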

[7] = molecular target: Rap guanine nucleotide exchange factor 3 (Homo sapiens) (UniProt O95398); assay: Counterscreen qHTS for antagonist of cAMP-regulated guanine nucleotide exchange factor 3 (EPAC1) (AID 1645888);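 further: fluorescence loss as bound BODIPY-GDP is released from Rap1B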
Sequence of Rap guanine nucleotide exchange factor 3 (Homo sapiens) (O95398 whole entry, looked up): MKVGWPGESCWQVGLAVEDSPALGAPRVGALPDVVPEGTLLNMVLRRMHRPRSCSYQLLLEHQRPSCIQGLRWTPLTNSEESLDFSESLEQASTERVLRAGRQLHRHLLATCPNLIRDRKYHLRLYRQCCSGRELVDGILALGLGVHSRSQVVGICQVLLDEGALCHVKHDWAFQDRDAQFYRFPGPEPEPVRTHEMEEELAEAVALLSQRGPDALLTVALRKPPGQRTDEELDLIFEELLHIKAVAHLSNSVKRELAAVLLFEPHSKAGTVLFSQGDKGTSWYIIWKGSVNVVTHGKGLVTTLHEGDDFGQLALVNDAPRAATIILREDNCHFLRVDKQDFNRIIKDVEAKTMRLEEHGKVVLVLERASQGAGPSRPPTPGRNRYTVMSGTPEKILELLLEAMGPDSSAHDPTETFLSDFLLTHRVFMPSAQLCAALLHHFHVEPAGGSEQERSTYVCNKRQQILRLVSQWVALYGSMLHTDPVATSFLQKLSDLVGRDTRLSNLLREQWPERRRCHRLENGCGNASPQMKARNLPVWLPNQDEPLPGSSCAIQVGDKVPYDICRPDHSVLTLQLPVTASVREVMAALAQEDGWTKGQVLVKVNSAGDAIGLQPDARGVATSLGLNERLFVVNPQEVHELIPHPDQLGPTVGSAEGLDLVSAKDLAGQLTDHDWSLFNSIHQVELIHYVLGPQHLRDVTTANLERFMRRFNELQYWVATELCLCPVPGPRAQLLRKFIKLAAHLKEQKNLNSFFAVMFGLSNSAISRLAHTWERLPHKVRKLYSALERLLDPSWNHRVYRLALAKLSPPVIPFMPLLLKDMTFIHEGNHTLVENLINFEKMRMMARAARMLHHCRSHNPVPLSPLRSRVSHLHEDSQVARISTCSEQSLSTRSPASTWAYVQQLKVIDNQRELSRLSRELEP
Outline: (§2)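 Rap1B–BODIPY-GDP (250 nM) with 50 uM GDP; compounds pin-transferred to 9.74 nM–152 uM final (activator) or from 7.32 nM upwards (inhibitor). Fluorescence Ex/Em 480/540 nm read at 5 and 30 min, then after adding cAMP or buffer, at room temperature.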

[8] = molecular target: Rap guanine nucleotide exchange factor 3 (Homo sapiens) (UniProt O95398); assay: Counterscreen qHTS for agonist of cAMP-regulated guanine nucleotide exchange factor 3 (EPAC1) (AID 1645889); further: nearly all actives have a fitted effect of over 40% in size
Outline: as §2

[9] = molecular target: Rap guanine nucleotide exchange factor 4 (Homo sapiens) (UniProt Q8WZA2); assay: Confirmatory qHTS for antagonist of cAMP-regulated guanine nucleotide exchange factor 4 (EPAC2) (AID 1645885); further: nearly all actives have a fitted effect of over 25% in size
Sequence of Rap guanine nucleotide exchange factor 4 (Homo sapiens) (Q8WZA2 whole entry, looked up): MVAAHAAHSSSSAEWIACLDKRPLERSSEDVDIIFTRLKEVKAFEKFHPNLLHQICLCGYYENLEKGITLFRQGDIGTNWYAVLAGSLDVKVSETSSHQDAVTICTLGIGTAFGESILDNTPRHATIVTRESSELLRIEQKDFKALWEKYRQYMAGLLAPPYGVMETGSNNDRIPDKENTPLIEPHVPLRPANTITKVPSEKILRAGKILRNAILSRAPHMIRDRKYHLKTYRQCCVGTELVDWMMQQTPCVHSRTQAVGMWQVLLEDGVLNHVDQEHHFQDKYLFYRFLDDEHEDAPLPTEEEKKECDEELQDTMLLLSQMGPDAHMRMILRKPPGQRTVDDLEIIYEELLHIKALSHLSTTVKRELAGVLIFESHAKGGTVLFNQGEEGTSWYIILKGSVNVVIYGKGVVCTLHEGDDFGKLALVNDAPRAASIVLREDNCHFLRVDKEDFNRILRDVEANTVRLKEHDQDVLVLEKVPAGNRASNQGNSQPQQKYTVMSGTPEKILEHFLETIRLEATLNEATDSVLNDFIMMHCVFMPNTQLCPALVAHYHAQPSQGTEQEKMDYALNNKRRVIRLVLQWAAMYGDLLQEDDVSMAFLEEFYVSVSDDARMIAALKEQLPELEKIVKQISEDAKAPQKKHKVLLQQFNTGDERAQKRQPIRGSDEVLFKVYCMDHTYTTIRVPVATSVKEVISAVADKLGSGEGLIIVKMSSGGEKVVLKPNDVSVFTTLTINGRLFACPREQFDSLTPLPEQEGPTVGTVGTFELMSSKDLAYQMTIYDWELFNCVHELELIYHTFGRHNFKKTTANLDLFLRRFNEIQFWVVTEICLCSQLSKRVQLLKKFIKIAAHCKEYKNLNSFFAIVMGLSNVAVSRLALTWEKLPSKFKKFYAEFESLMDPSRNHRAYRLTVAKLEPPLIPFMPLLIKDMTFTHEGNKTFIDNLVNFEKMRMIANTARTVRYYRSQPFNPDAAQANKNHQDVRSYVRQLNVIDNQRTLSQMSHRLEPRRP

[10] = NCATS anti-infectives library activity on the primary C. elegans qHTS viability assay (AID 1745855; calls by dose curve; further: potency means the concentration at half of the fitted maximal effect)
Outline: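 Viability read-out is GFP fluorescence of PE254-GFP-FLuc C. elegans, measured by laser cytometry (488 nm) at day 0, 3 and 7. Ten L1 worms per well were incubated 7 days at 21 °C with compounds and bacterial capsules in S medium.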

Cc1ncc(C[n+]2csc(CCO)c2C)c(N)n1
outcome [1]: inactive | outcome [2]: inactive | Potency [3]: inactive | outcome [4]: inactive | outcome [5]: inactive

CC[C@H](CC[C@@H](C)[C@H]1CC[C@H]2[C@@H]3CC=C4C[C@@H](O)CC[C@]4(C)[C@H]3CC[C@]12C)C(C)C
outcome [1]: inactive | outcome [2]: inactive | outcome [4]: inactive | outcome [5]: inactive

O=C1c2c(O)cccc2[C@H]([C@@H]2O[C@H](CO)[C@@H](O)[C@H](O)[C@H]2O)c2cc(CO)cc(O)c21
outcome [6]: inactive

CCCCC/C=C\C/C=C\C/C=C\CCCCC(=O)O
viability change, negative = cytotoxic [1]: -4.69% [at 5 µM] | activity change, negative = cytotoxicity [2]: -8.92% [at 5 µM] | activation [3]: -21.9% [at 5 µM] | activity change, negative = cytotoxic [4]: -4.42% [at 3.42 µM] | activity change, negative = inhibition [5]: 15.8% [at 3.42 µM]

Nc1ccc(N=Nc2ccccc2)c(N)n1
outcome [6]: inactive

Oc1ccc(/C=C/c2cc(O)cc(O)c2)cc1
outcome [7]: inactive | outcome [8]: inactive | outcome [6]: inactive | outcome [1]: inactive | outcome [2]: inactive | Potency [3]: 31.6 µM (active) | outcome [4]: inactive | outcome [5]: inactive

CC[C@H]1OC(=O)[C@H](C)[C@@H](O[C@H]2C[C@@](C)(OC)[C@@H](O)[C@H](C)O2)[C@H](C)[C@@H](O[C@@H]2O[C@H](C)C[C@H](N(C)C)[C@H]2O)[C@](C)(O)C[C@@H](C)CN(C)[C@H](C)[C@@H](O)[C@]1(C)O
outcome [6]: inactive

COc1cc(NCCCC(C)N)c2ncccc2c1 (centres undefined)
Potency [9]: inactive | outcome [7]: inactive

CCCCC(=O)O[C@H]1CC[C@H]2[C@@H]3CCc4cc(O)ccc4[C@H]3CC[C@]12C
Potency [9]: inactive

O=C(O)/C=C/c1ccccc1
outcome [4]: inactive | outcome [5]: inactive

C=CC[C@@H]1/C=C(\C)C[C@H](C)C[C@H](OC)[C@H]2O[C@@](O)(C(=O)C(=O)N3CCCC[C@H]3C(=O)O[C@H](/C(C)=C/[C@@H]3CC[C@@H](O)[C@H](OC)C3)[C@H](C)[C@@H](O)CC1=O)[C@H](C)C[C@@H]2OC
outcome [6]: inactive | Potency [10]: 3.65 µM (active)

CC1=CCC2CC1C2(C)C (centres undefined)
outcome [4]: inactive | outcome [5]: inactive

Oc1cccc(O)c1O
outcome [1]: inactive | outcome [2]: inactive | Potency [3]: inactive | outcome [4]: inactive | outcome [5]: inactive

COC1=C(OC)C(=O)C(C/C=C(\C)CC/C=C(\C)CC/C=C(\C)CC/C=C(\C)CC/C=C(\C)CC/C=C(\C)CC/C=C(\C)CC/C=C(\C)CC/C=C(\C)CCC=C(C)C)=C(C)C1=O
outcome [1]: inactive | outcome [2]: inactive | Potency [3]: inactive | outcome [4]: inactive | outcome [5]: inactive
